Results: PubChem BioAssay (NCATS)
Records with an inconclusive call do not appear. Calls of active or inactive are those of the source. The call rests on the fitted dose curve; in most records, active means well fitted curve in the direction sought with a large enough effect; inconclusive means small, poorly fitted or top-dose-only effect, or another doubt; inactive means no such curve, though single readings can be large; an effect the other way counts as inactive or inconclusive.

Tests used:
[1] = qHTS assay for measurement of the activity of small molecule inhibitors on Zika virus induced Caspase-3 activity in human iPSC derived neural progenitor cells (hNPCs) (AID 1224857); further: nearly all actives have a fitted effect of over 65% in size
Summary of the method: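 In medium with heparin 2 ug/ml and cyclopamine 2 uM, hNPCs (350 cells/well) received compound for one hour and then Zika virus at 2 FFU/cell; caspase activity was measured by Caspase-Glo 3/7 luminescence 6 h post-infection.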

[2] = qHTS assay for measurement of the activity of small molecule inhibitors on Zika virus induced Caspase-3 activity in human astrocytoma cells (AID 1224859)
Summary of the method: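 A cell-based luminescent caspase-3/7 assay used SNB-19 cells infected with ZIKV (2 FFU/cell) for 6 h following 1 h compound pretreatment.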

[3] = qHTS assay to identify small molecule inhibitors of chordoma cells - UCH-1 (AID 1259355); further: nearly all actives have a fitted effect of over 55% in size
Summary of the method: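 800 cells/well, overnight attach; compounds pinned at 15 concs, then auranofin/camptothecin/doxorubicin/rubitecan/topotecan combo added; 48hr 37 C, 5% CO2; CellTiter-Glo, 30min RT, luminescence.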

[4] = qHTS assay to identify small molecule inhibitors of chordoma cells - UCH-2 (AID 1259356); further: series mostly up to about 46 µM
[5] = P-glycoprotein substrates identified in KB-8-5-11 adenocarcinoma cell line, qHTS therapeutic library screen (AID 1346987); further: series mostly up to about 44 µM; nearly all actives have a fitted effect of over 65% in size
Summary of the method: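 Human cervical adenocarcinoma KB-8-5-11 cells, selected in colchicine to over-express P-gp and assayed without it, were exposed for 72 h to titrated compounds. An ATP-based luminescent viability signal gave AC50.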

Measured: Potency

CN1C(=S)CN=C(c2ccccc2)c2cc(Cl)ccc21
inactive: [1] | [2] | [3] | [4]

C#CCOC(C(=O)OCCN(C)C)(c1ccccc1)c1ccccc1
inactive: [1] | [2] | [3] | [4]

CC[N+]1(C)CCCC(OC(=O)C(O)(c2ccccc2)c2ccccc2)C1 (configuration not stated)
inactive: [1] | [2] | [3] | [4]

Cc1ccc2c(c1)C1CN(C)CCC1N2 (configuration not stated)
inactive: [1] | [2] | [3] | [4] | [5]
